Consider nine compounds from PubChem BioAssay (Tox21).

Molecules are shown by their SMILES. Where “and” joins values, the source holds several entries; their conditions need not be identical. Equal entries are not always repeated. A structure can be active in one record and inactive in another. Calls of active or inactive are those of the source. Unless noted, calls follow the shape of the dose curve; as a rule, active = well fitted curve in the direction sought with a large enough effect in the repeat runs; inconclusive = weak or mixed curves; inactive = no such curve, though single readings can be large; an effect the other way counts as inactive or inconclusive.

The nature of test [1]: qHTS assay for identifying genotoxic compounds that show differential cytotoxicity against isogenic chicken DT40 cell lines with known DNA damage response pathways - wild type cell line (AID 743012). Also: nearly all actives have a fitted effect of over 60% in size. Also: potency is read from the fitted curve at half-maximal effect. The method in brief:
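Cells (DT40 wild type, 300/well) are treated with DMSO-dissolved compounds after a ~0.5 h pre-incubation and kept 40 h at 37 C/5% CO2. Viability is then measured by CellTiter-Glo luminescence following 30 min at room temperature.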
(qHTS replaces the single test concentration by a dilution series.)

A short description of test [2]: qHTS assay for identifying genotoxic compounds that show differential cytotoxicity against isogenic chicken DT40 cell lines with known DNA damage response pathways - Rev3 mutant cell line (AID 743014). Also: nearly all actives have a fitted effect of over 55% in size. Also: potency is read from the fitted curve at half-maximal effect.
Test [3] in a line: qHTS assay for identifying genotoxic compounds that show differential cytotoxicity against isogenic chicken DT40 cell lines with known DNA damage response pathways - Rad54/Ku70 mutant cell line (AID 743015). Also: nearly all actives have a fitted effect of over 60% in size. Also: potency is read from the fitted curve at half-maximal effect.
Test [4] can be described thus: qHTS assay to identify small molecule antagonists of the androgen receptor (AR) signaling pathway - cell viability counter screen (AID 743033; also: nearly all actives have a fitted effect of over 45% in size; also: potency is read from the fitted curve at half-maximal effect).
The nature of test [5]: qHTS assay to identify small molecule antagonists of the thyroid receptor (TR) signaling pathway - cell viability counter screen (AID 743064). Also: nearly all actives have a fitted effect of over 50% in size. Also: potency is read from the fitted curve at half-maximal effect. The method in brief: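 Counter screen for cytotoxicity: compound plus T3 (1 nM final) on GH3.TRE-Luc cells, 23.5 h at 37 °C, then fluorescence viability readout with CellTiter-Fluor.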
Test [6] is described as follows: qHTS assay to identify small molecule antagonists of the thyroid receptor (TR) signaling pathway (AID 743065). Also: nearly all actives have a fitted effect of over 55% in size. The method in brief:
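GH3.TRE-Luc rat pituitary cells carrying two TR response elements driving luciferase were plated for 4 h, given compound plus 1 nM T3 (final), and incubated 23.5 h at 37 C. ONE-Glo luminescence measured reporter inhibition; CellTiter-Fluor fluorescence tracked cytotoxicity.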

Test [7] deals with thyroid hormone receptor (rat, GH3 cells). Briefly: qHTS assay to identify small molecule agonists of the thyroid receptor (TR) signaling pathway (AID 743066; calls by dose curve).
Test [8] has as its target Estrogen receptor (Homo sapiens) (UniProt P03372). Briefly: qHTS assay to identify small molecule antagonists of the estrogen receptor alpha (ER-alpha) signaling pathway (AID 743069; active = well fitted curve in the direction sought with a large enough effect in the signal ratio in the repeat runs, not every such curve was filed as active; inconclusive = weak or mixed curves, or effect the other way; inactive = no such curve, though single readings can be large or run the other way; the % refers to the signal ratio; also: potency is read from the fitted curve at half-maximal effect). The method in brief:
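Estradiol-stimulated ER-alpha-UAS-bla HEK293 cells, 18 hr compound exposure at 37C. LiveBLAzer B/G substrate, 2 hr RT, fluorescence read.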

The nature of test [9]: qHTS assay to identify small molecule antagonists of the estrogen receptor alpha (ER-alpha) signaling pathway - cell viability counter screen (AID 743074; calls by dose curve;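 also: HEK293 cells carrying ER-alpha-UAS-bla reporter stimulated with 17beta-estradiol; nearly all actives have a fitted effect of over 45% in size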; also: potency is read from the fitted curve at half-maximal effect).
Test [10] deals with Estrogen receptor (Homo sapiens) (UniProt P03372). Briefly: qHTS assay to identify small molecule agonists of the estrogen receptor alpha (ER-alpha) signaling pathway (AID 743075; calls by dose curve;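 also: HEK293 GripTite cells with ER-alpha and UAS-driven beta-lactamase reporter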; also: potency is read from the fitted curve at half-maximal effect).
Sequence of Estrogen receptor (Homo sapiens) (P03372 whole entry, looked up): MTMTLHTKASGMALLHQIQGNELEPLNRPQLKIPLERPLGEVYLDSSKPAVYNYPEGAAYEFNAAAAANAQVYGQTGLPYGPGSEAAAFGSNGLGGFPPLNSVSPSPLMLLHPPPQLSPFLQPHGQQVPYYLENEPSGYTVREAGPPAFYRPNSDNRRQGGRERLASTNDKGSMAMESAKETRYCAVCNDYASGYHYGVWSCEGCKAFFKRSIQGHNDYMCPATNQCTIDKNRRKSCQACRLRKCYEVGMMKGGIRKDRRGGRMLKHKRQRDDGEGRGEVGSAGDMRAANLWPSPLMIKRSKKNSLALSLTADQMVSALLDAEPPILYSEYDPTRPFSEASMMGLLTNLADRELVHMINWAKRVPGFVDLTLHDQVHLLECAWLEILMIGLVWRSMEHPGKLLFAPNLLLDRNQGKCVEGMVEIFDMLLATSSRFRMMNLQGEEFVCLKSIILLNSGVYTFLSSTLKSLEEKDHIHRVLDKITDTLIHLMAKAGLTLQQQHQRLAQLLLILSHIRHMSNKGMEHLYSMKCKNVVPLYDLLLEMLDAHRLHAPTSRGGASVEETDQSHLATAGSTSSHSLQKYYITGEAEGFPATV
Test [11] has the same target. Kind of test: qHTS assay to identify small molecule agonists of the estrogen receptor alpha (ER-alpha) signaling pathway using the BG1 cell line (AID 743079). Also: nearly all actives have a fitted effect of over 20% in size. Also: potency is read from the fitted curve at half-maximal effect. Particulars: BG1Luc4E2 cells, ERE-luciferase agonist, 22 h; activation: at 70.3 µM (top of the series) unless noted.
Test [12] in a line: qHTS assay to identify small molecule antagonists of the estrogen receptor alpha (ER-alpha) signaling pathway using the BG1 cell line (AID 743080; calls by dose curve;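 also: BG1 cells stimulated with 17beta-estradiol alongside compound; nearly all actives have a fitted effect of over 25% in size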). In a few lines: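 After 5 days in phenol-red-free 10% charcoal-stripped FBS medium, BG1-Luc-4E2 cells were seeded, left 24 h at 37 C, co-treated with compounds and 17beta-estradiol for 21.5 h, then assayed for viability and luciferase.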

A short description of test [13]: qHTS assay to identify small molecule antagonists of the estrogen receptor alpha (ER-alpha) signaling pathway using the BG1 cell line - cell viability counter screen (AID 743081).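 Also: compound given together with 17beta-estradiol as the ER stimulus; nearly all actives have a fitted effect of over 45% in size.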 Also: potency is read from the fitted curve at half-maximal effect.
The target of test [14] is Aromatase (Homo sapiens) (UniProt P11511). Briefly: qHTS assay to identify aromatase inhibitors (AID 743083). Also: nearly all actives have a fitted effect of over 55% in size. Also: potency is read from the fitted curve at half-maximal effect.
Sequence of Aromatase (Homo sapiens) (P11511 whole entry, looked up): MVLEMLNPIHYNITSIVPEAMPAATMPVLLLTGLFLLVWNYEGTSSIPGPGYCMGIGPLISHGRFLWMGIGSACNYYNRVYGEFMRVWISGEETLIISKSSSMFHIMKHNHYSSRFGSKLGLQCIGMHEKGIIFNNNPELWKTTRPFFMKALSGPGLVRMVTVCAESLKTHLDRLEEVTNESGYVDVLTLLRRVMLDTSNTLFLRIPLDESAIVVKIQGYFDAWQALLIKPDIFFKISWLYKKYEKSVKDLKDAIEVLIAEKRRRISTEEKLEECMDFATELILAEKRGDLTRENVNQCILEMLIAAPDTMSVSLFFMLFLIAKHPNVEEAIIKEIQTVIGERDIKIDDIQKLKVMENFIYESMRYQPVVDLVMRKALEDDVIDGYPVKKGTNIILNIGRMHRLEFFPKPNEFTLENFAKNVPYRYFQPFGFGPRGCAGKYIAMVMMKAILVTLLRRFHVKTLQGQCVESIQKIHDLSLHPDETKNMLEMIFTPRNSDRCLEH
Test [15] is described as follows: qHTS assay to identify small molecule antagonists of the androgen receptor (AR) signaling pathway using the MDA cell line - cell viability counter screen (AID 743041; also: nearly all actives have a fitted effect of over 45% in size; also: potency is read from the fitted curve at half-maximal effect). In a few lines: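 Viability counter screen run alongside the AR antagonist reporter: cells seeded 5 h before compound, R1881 added, 16 h incubation at 37C without CO2, fluorescent CellTiter-Fluor signal quantified.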

The target of test [16] is Androgen receptor (Homo sapiens) (UniProt P10275). Briefly: qHTS assay to identify small molecule agonists of the androgen receptor (AR) signaling pathway (AID 743036; active = well fitted activation curve with a large enough effect in the signal ratio in the repeat runs, with a control signal flat, not every such curve was filed as active; inconclusive = weak or mixed curves, or effect the other way; inactive = no such curve, though single readings can be large or run the other way; the % refers to the signal ratio). The method in brief:
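In this Tox21 qHTS, 2,000 HEK293 AR-bla cells per well were incubated with compounds for 16 h at 37C and 5% CO2. Fluorescence intensity was recorded 2 h after adding LiveBLAzer B/G FRET substrate at room temperature.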

The target is the same in test [17]. Kind of test: qHTS assay to identify small molecule agonists of the androgen receptor (AR) signaling pathway using the MDA cell line (AID 743040; also: nearly all actives have a fitted effect of over 20% in size). Particulars: MDA-kb2 AR-luc cells, MMTV luciferase, 16 h, stronger effect = higher value. In a few lines: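 Luminescence from ONE-Glo, read after 30 min at room temperature, reflects MMTV-driven luciferase in MDA-kb2 cells (AR- and GR-responsive). Treatment lasted 16 h at 37C, 0% CO2.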

Test [18] shares this target. Briefly: qHTS assay to identify small molecule antagonists of the androgen receptor (AR) signaling pathway using the MDA cell line (AID 743042; also: nearly all actives have a fitted effect of over 55% in size). In a few lines: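 MDA-kb2 cells (human breast carcinoma, stably carrying an MMTV-luciferase reporter responsive to AR and GR) were plated at 3,000 cells/well and preincubated 5 hr at 37C, then given compound plus R1881 agonist for 16 h. ONE-Glo luminescence was read.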
% is scaled to controls: 0 for no effect and ±100 for the full control effect.

Sequence of Androgen receptor (Homo sapiens) (P10275 whole entry, looked up): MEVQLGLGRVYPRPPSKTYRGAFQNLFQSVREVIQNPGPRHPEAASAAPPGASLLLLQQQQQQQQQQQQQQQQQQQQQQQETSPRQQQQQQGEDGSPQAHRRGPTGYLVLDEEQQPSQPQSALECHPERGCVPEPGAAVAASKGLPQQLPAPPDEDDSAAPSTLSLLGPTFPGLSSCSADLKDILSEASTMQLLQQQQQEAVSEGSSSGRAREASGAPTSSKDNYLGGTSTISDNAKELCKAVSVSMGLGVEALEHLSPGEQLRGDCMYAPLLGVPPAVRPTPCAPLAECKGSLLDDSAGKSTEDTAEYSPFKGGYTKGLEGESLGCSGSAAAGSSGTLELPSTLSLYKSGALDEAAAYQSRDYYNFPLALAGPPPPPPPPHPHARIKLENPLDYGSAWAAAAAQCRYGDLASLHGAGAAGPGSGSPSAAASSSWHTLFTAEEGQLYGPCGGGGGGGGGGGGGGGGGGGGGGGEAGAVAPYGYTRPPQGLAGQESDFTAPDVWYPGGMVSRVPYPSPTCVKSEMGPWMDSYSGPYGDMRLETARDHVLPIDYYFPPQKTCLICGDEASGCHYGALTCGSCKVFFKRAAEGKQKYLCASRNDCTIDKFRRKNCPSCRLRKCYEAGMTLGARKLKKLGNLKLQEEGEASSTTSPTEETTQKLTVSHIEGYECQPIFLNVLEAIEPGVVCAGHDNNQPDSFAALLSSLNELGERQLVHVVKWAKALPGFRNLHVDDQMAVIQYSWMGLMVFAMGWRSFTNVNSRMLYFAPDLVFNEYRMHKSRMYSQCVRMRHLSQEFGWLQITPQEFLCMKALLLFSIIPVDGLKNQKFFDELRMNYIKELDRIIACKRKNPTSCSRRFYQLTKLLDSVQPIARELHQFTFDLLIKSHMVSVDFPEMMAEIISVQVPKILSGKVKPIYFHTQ

For the compound `ClC(Cl)(Cl)c1ccccc1`, the Potency entry in test [1], in [2], in test [3], in test [4], in [5] and in test [6] was “inactive” in each case. Also, the Potency entry in test [7], in [8], in test [9], in test [10], in test [11] and in [12] was “inactive” each time. The Potency entry in test [13] and in [14] was “inactive” throughout.
For `[Cl-].[Cl-].[Cl-].[Fe+3]`, the Potency entry in test [1], in test [2], in test [3], in test [4], in [15] and in test [5] was “inactive” throughout. For the same compound, the Potency entry in test [6], in test [7], in test [9], in test [13] and in test [14] was “inactive” in each case.
On to `CC1(C)C(C(=O)OC(C#N)c2cccc(Oc3ccccc3)c2)C1(C)C` (configuration not stated), for which the Potency entry in test [1] is “inactive and 48.5 µM (active)”; in test [3] it was “inactive and 54.4 µM (active)”; in test [14], 48.9 µM (active). For the same compound, the Potency result in [2], in test [4], in test [15], in test [5], in [7] and in test [8] was “inactive” in each case. Further, the Potency entry in test [9], in test [10], in test [12] and in test [13] was “inactive” throughout.
For the compound `CC(O)CN(CC(C)O)CC(C)O` (configuration not stated), the Potency result in test [1], in test [2], in test [3], in test [4], in test [15] and in test [5] was “inactive” each time. Further, the Potency entry in test [6], in test [7], in [9], in test [13] and in test [14] was “inactive” each time.
With `CN(C)P(=O)(N(C)C)N(C)C`, the Potency entry in test [1], in [2], in [3], in test [4], in test [5] and in [7] was “inactive” in each case. The Potency result in [8], in test [9], in [10], in test [11], in test [12] and in test [13] was “inactive” each time. Moreover, the Potency entry in test [14] was “inactive”.
Turning to `CCC[CH2][Sn]([Cl])([Cl])[CH2]CCC`, the Potency was 438 nM (active) and 17.2 nM (active) in [1]; 276 nM (active) and 17.2 nM (active) in test [2]; 348 nM (active) and 17.2 nM (active) in [3]; 1.4 µM (active) and 389 nM (active) in test [4]; 1.96 µM (active) and 2.73 µM (active) in test [15]; 34.4 nM (active) in test [5]. Also, the Potency in test [8] was 786 nM [inconclusive] (active) and 692 nM [inconclusive] (active); in test [9], 6.24 µM (active) and 2.75 µM (active); in [10], 44.2 µM [inconclusive] (active) and 43.6 µM [inconclusive] (active); in [13] it was 2.46 µM (active) and 770 nM (active); in [14] it was 694 nM (active) and 172 nM (active).
On to `CCCCSP(=O)(SCCCC)SCCCC`, for which the Potency in [1] was 61.1 µM (active). For the same compound, the Potency entry in test [2], in test [3], in [4], in test [15], in test [7] and in test [9] was “inactive” in each case. Also, the Potency result in [13] and in test [14] was “inactive” in each case.
Turning to `CNC(=O)Oc1cccc2c1OC(C)(C)C2`, the Potency result in test [1], in test [3], in test [4], in test [16], in test [18] and in test [5] was “inactive” in each case. For the same compound, the Potency entry in test [7], in test [8], in [9], in test [10], in test [12] and in [13] was “inactive” throughout. In addition, the Potency entry in [14] was “inactive”. Besides, the Potency result was “inactive and 24.3 µM (active)” in test [2]; “inactive and 24.3 µM (active)” in [11]. The activity change is 1.41% (inactive) in test [17] (at 70.3 µM (top of the series)) and 1.74% (inactive) in [17] (at 95 µM (top of the series)).
For the compound `CCOC(=O)c1ccccc1N`, the Potency result in test [1], in [2], in test [3], in test [4], in test [5] and in test [7] was “inactive” each time. In addition, the Potency result in test [8], in test [9], in [10], in [11], in test [12] and in test [13] was “inactive” throughout. Further, the Potency result in test [14] is “inactive”.
